These results are taken from PubChem BioAssay AID2585 (National Center for Advancing Translational Sciences (NCATS), 2010).

This is one part of the list. Records with an inconclusive call do not appear. A number with no mark means an inactive call. The source made the active and inactive calls. Calls follow the shape of the dose curve; as a rule, active = well fitted inhibition curve with a large enough effect; inconclusive = small, poorly fitted or top-dose-only effect; inactive = no such curve, though single readings can be large or run the other way.
% is scaled to controls: 0 for no effect and ±100 for the full control effect; potency is read from the fitted curve at half-maximal effect.

Sequence of RecQ-like DNA helicase BLM (Homo sapiens) (P54132 whole entry, looked up): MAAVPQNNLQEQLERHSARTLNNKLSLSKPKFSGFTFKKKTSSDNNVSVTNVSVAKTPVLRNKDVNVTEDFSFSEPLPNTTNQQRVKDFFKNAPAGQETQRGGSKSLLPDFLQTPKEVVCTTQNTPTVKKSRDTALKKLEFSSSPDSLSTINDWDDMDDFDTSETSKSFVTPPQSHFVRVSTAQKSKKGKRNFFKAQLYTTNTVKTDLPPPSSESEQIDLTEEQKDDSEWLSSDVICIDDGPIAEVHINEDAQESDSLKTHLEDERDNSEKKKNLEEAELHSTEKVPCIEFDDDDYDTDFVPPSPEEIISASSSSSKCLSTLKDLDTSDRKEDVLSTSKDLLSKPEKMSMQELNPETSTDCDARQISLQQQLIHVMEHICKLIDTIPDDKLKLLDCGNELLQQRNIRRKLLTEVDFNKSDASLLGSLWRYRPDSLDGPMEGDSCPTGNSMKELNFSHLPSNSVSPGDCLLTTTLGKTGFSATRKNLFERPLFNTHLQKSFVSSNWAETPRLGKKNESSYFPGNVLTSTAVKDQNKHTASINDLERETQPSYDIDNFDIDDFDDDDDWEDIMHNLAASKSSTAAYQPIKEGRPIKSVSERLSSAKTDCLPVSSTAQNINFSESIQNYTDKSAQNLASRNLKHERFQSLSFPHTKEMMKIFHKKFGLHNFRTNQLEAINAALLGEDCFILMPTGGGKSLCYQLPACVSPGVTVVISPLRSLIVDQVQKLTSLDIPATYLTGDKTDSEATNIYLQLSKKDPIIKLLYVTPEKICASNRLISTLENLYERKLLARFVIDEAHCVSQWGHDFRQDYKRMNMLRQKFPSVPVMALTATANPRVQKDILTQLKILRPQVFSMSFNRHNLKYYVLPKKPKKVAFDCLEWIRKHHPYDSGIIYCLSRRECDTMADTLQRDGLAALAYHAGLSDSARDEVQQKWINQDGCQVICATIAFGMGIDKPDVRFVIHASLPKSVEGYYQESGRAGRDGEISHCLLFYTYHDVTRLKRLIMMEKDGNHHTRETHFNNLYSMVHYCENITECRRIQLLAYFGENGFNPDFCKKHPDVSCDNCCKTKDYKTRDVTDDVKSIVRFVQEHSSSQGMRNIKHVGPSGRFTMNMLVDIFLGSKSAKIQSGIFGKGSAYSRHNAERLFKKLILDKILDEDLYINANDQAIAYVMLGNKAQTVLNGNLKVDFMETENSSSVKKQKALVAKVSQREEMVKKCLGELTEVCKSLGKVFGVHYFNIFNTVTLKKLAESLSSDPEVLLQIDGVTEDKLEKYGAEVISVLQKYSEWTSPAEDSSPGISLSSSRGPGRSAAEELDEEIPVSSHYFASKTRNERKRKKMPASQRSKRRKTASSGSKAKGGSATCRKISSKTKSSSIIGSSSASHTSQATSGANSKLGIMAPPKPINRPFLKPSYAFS

This experiment has as its target RecQ-like DNA helicase BLM (Homo sapiens) (UniProt P54132). Put plainly: qHTS Confirmation Assay for Inhibitors of Bloom's syndrome helicase (BLM). Also: nearly all actives have a fitted effect of over 45% in size. The note with it: BLM DNA unwinding, fluorescence quenching, biochemical. The source says: Survival of cells and the faithful propagation of the genome depend on elaborate mechanisms of detecting and repairing DNA damage. Treatment of advanced cancer relies on radiation therapy or chemotherapy, which kill cancer cells by causing extensive DNA damage. It is often found, that cancer cells develop resistance to therapy through enhanced activity of DNA repair functions; this has led to an increased interest in developing drugs that interfere with DNA repair, which could sensitize cancer cells to conventional therapy. This validation qHTS assay pertains to human BLM, which is important in resolving abnormal DNA structures formed during replication or homologous recombination. Shutting down the expression of BLM leads to chromosomal instability and higher radiation sensitivity in cultured cells. The validation assay was a fluorescence quenching based kinetic qHTS for BLM Helicase DNA unwinding. The activity was measured as ATP-dependent separation of a 20-bp DNA duplex extended by 30-nt single-stranded tails (forked duplex). The forked DNA substrate was tagged with rhodamine fluorophore (carboxytetramethyl rhodamine, TAMRA) and BHQ-2 (Black Hole Quencher 2) dark quencher. Strand separation results in an increase in the fluorescence of TAMRA (excitation 525 nm, emission 598 nm). This substrate construct operates in a red-shifted region where very few compound library members have been noted to fluoresce (PubChem AIDs 593 and 594). An additional feature of the assay is the inclusion of 2.5 ug/ml poly (dIdC), to reduce interference by compounds such as DNA intercalators, a major source of false inhibitors. Assay Providers: Ian Hickson, University of Oxford Opher Gileadi, Structural Genomics Consortium, University of Oxford Screening Center PI: Austin, C.P. Screening Center: NIH Chemical Genomics Center [NCGC]
Three uL of reaction buffer (25 mM Tris-HCl (pH 8.0), 5 mM NaCl, 2 mM MgCl2, 1mM DTT, 0.01% Tween- 20, and 2.5 ug/ml poly(dI-dC), including enzyme (50 nM BLM), were dispensed into a 1536-well Greiner black assay plate via solenoid-valve based nanoliter dispensers. Compounds (23 nl each in columns 5-48) and control (23 nl each in column 2 as dose-response) were transferred via a Kalypsys pintool equipped with a 1536-pin array. The plates were incubated for 15 min at room temperature, and then 1 ul of substrates (200 nM DNA and 2 mM ATP, final concentrations) was added to start the reaction. The plate was transferred into a ViewLux high-throughput CCD imager where the reaction progress was measured in a discontinuous kinetic mode (two reads spaced 2 hours apart, with intermediate room temperature incubation of the covered assay plate) by using standard red-fluorescence optics (excitation filter 525 nm, emission filter 598 nm). Enzyme-free and vehicle (DMSO) controls were included for signal normalization.
As to `Oc1ccc(N=Cc2sc3ccccc3c2Cl)cc1`, the max response, negative = inhibition was -10.8%.
Regarding `CC(C)(O)c1ccccc1CC[C@H](SCC1(CC(=O)O)CC1)c1cccc(/C=C/c2ccc3ccc(Cl)cc3n2)c1`, the Potency was 54.1 µM (active).
As to `COc1ccc(-c2nc3c(c(SCC(=O)Nc4ccc(C(=O)O)cc4)n2)Cc2ccccc2O3)cc1`, the Potency is 5.13 µM (active).
For the molecule `Cc1ccc(-c2nc(SCc3ccc(Br)cc3)n3[nH]c(=O)cc3n2)cc1`, the Potency was 11.5 µM (active).
Same read-out and setting: with `CN(C(=O)COC(=O)c1cc(-c2ccco2)nc2ccccc12)C1CCS(=O)(=O)C1` (configuration not stated) the figure was 18.2 µM (active).
Take `C=C1c2cccc(OC)c2O[C@H](C(=O)OCC)[C@@H]1CCCCCC`: the max response, negative = inhibition was -13.8%.
For the molecule `CS(=O)(=O)c1ccc2nc(NC(=O)c3ccc(Cl)nc3)sc2c1`, the max response, negative = inhibition is 0.0289%.
